Most compounds without a hit are left out; they make up all but 9.4% or so of the library.
FLuc modulator – qHTS profiling assay for firefly luciferase inhibitor/activator using purifed enzyme and Km concentrations of substrates (counterscreen for miR-21 project); Luciferin 4-monooxygenase (Photinus pyralis), P08659; purified FLuc, Km substrates, luminescence inhibition; Potency, µM (doses to about 57.5 µM), for inactives: at the top dose activity change, negative = inhibition, actives largely listed as inhibitors; 6.9% of 360,000 active;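 further: plate controls were vehicle for no effect and reference inhibitor for full effect; nearly all actives have a fitted effect of over 55% in size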
Target sequence (P08659 whole entry, looked up): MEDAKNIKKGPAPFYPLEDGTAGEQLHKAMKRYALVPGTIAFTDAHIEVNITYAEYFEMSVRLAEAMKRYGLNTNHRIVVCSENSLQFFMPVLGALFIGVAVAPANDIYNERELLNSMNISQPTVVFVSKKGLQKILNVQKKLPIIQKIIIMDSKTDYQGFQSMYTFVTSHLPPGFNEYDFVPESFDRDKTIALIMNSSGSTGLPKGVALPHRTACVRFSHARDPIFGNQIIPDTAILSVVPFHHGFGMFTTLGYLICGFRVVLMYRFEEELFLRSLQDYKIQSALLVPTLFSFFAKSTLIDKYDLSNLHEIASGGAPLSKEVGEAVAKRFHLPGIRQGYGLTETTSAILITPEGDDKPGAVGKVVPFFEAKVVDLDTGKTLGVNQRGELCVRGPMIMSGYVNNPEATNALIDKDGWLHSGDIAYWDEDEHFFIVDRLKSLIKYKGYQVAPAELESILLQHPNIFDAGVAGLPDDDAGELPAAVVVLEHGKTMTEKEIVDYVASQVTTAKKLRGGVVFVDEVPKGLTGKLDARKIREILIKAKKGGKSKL
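Purified P. pyralis luciferase, 10 nM final, with Km-level 10 uM D-luciferin and 10 uM ATP in 50 mM Tris acetate pH 7.5, 10 mM Mg acetate, 0.01% Tween-20, 0.05% BSA; 6-point qHTS titration about 60 µM downward; luminescence read.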
Rab9 promoter act – qHTS Assay for Rab9 Promoter Activators | Huh7 Rab9 promoter-luciferase reporter, luminescence, 24 h | Potency, µM (series often up to 9.22 µM), without a hit: top-dose activation, negative = inhibition, actives largely listed as activators | 2.8% of 320,000 active | AID 485297, 2010; further: % of control where 0% means no effect; nearly all actives have a fitted effect of over 60% in size
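Stable Rab9-luc Huh7, 1500 cells/well, 2 h settle; cmpd in DMSO, 24 h, 37 °C/5% CO2; luciferase reagent 10 min RT; luminescence.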
ELG1 genotoxic – qHTS screen for small molecules that induce genotoxicity in human embryonic kidney (HEK293T) cells expressing luciferase-tagged ELG1. HEK293T ELG1-luciferase reporter, luminescence, 16 h. Potency, µM (highest dose often 46 µM), for inactives: at the top dose activity change, positive = activation, actives largely listed as activators. 1.3% of 330,000 active. AID 504466, 2011; further: % of control where 0% means no effect; nearly all actives have a fitted effect of over 60% in size
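After overnight (16 hr) compound treatment at 37 °C, ELG1-luciferase HEK293T cells were lysed with ONE-Glo; luminescence quantified 30 min later at room temperature.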
ELG1 DNA repair – qHTS screen for small molecules that inhibit ELG1-dependent DNA repair in human embryonic kidney (HEK293T) cells expressing luciferase-tagged ELG1. HEK293T ELG1-luciferase reporter, luminescence, 16 h; DNA damage induced by 5-fluorouridine. Potency, µM (top dose mostly 46.1 µM), for the others: at the highest dose activity change, negative = inhibition, most hits filed as inhibitors. 2.3% of 330,000 active; further: on the % scale 0 is the no-effect control and ±100 the full control effect; nearly all actives have a fitted effect of over 55% in size
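Reporter activity after DNA damage by 5-fluorouridine is monitored. Compound-treated cells incubate 16 hr at 37 °C, then ONE-Glo is added for 30 min before luminescence reading.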
NPC1 prom act – qHTS Assay for NPC1 Promoter Activators. Huh7 NPC1 promoter luciferase reporter, 24 h. Potency, µM (doses to about 9.22 µM), for the others: at the highest dose activation, usual class: activators. 2.4% of 320,000 active. AID 485313, 2010; further: % of control where 0% means no effect; nearly all actives have a fitted effect of over 60% in size
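In 1536-well qHTS, Huh7 cells harboring an NPC1 promoter–luciferase construct received compound for 24 h; activation was quantified by luminescence following luciferase reagent addition.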
SMN2 splice enh – qHTS Assay for Enhancers of SMN2 Splice Variant Expression; HEK293 SMN2-luciferase splicing reporter, luminescence, 30-36 h; Potency, µM (top dose mostly 46.1 µM), without a hit: at the top dose activity change, positive = activation, usual class: activators; 2.8% of 210,000 active; further: % of control where 0% means no effect; nearly all actives have a fitted effect of over 55% in size
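qHTS luciferase splicing reporter: luminescence rises when SMN2 exon 7 is included in transfected HEK293 cells. Compound exposure lasted 30-36 h at 37C, with 4.5 mM final sodium butyrate as control, followed by a ONE-Glo read.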
Active calls of the source: *. The call rests on the fitted dose curve; in most records, active means well fitted curve in the direction sought with a large enough effect; inconclusive means small, poorly fitted or top-dose-only effect, or another doubt; inactive means no such curve, though single readings can be large; an effect the other way counts as inactive or inconclusive. Potency means the concentration at half of the fitted maximal effect.

COc1ccc(-c2nc(CN3CCN(c4cc(C)nc(C)c4)CC3)c(C)o2)c2ccccc12 was read as FLuc modulator -2%, Rab9 promoter act -5%, ELG1 genotoxic -1%, ELG1 DNA repair 13% and NPC1 prom act -2%.
Screening COc1ccc(Nc2nc(-c3sc(C)nc3C)cs2)cc1 returned FLuc modulator 15µM*, Rab9 promoter act -17%, ELG1 genotoxic 8%, ELG1 DNA repair -17% and NPC1 prom act -26%.
For CCOC(=O)Cc1csc(NC(=O)Cc2ccc(C)cc2)n1 the results were FLuc modulator -17%, Rab9 promoter act -4%, ELG1 genotoxic -4%, ELG1 DNA repair 16%, NPC1 prom act -5% and SMN2 splice enh -1%.
Screening COc1ccccc1N1CCN(C(=O)c2cc3c(=O)n(Cc4ccco4)ccc3nc2C)CC1 returned FLuc modulator 5%.
Screening CC1=C(C(=O)Nc2ccc(Cl)cc2)C(c2cccs2)n2nc(SCc3cccc(C)c3)nc2N1 (stereo not given) returned FLuc modulator -3% and SMN2 splice enh 2%.
COc1ccccc1NC(=O)CSc1nc(O)c(C/C=C/c2ccccc2)c(=O)[nH]1 was read as FLuc modulator inconclusive and SMN2 splice enh 8%.
For Cc1ccc(N=CC=C2OC(C)(C)C(C)(C)O2)cc1 the results were FLuc modulator 7.6µM*, Rab9 promoter act -4%, ELG1 genotoxic 2%, ELG1 DNA repair 1%, NPC1 prom act -4% and SMN2 splice enh -4%.
For C=Cc1ccc(CSc2nc(-c3ccc(OC)cc3)nc3c2Cc2c(CO)cnc(C)c2O3)cc1 the results were FLuc modulator 0%.
For Cc1ccc(/C=N/NC(=O)c2cccnc2)s1 the results were FLuc modulator inconclusive, Rab9 promoter act 12%, ELG1 genotoxic 12%, ELG1 DNA repair 11% and NPC1 prom act 13%.
Screening CC1=CC(=C2C(=O)c3ccccc3C2=O)C=C(C)N1Cc1ccco1 returned FLuc modulator 3.4µM*, Rab9 promoter act 1.6µM*, ELG1 genotoxic 18%, ELG1 DNA repair inconclusive, NPC1 prom act 2.2µM* and SMN2 splice enh 14µM*.
CCc1cc(CNC(=O)CCc2nnc(CCCc3ccccc3)o2)on1 was read as FLuc modulator 19µM*, Rab9 promoter act 3.5µM*, ELG1 genotoxic 18µM*, ELG1 DNA repair inconclusive, NPC1 prom act inconclusive and SMN2 splice enh 16µM*.
COc1ccc(CCNC(=O)c2ccc3c(c2)CCN3S(=O)(=O)c2ccc(C)cc2)cc1OC was read as FLuc modulator -2% and SMN2 splice enh -29%.
Cc1c(CC(=O)N2CCC(C(=O)O)CC2)c(=O)oc2cc3c(cc12)CCC1(CCCCC1)O3 was read as FLuc modulator 12µM*, Rab9 promoter act 3%, ELG1 genotoxic 8%, ELG1 DNA repair 18% and NPC1 prom act -3%.
`O=C(C1CCCN(S(=O)(=O)Cc2ccccc2)C1)N1CCc2ccccc21` (stereo not given) gave FLuc modulator -1%, Rab9 promoter act 0%, ELG1 genotoxic -13%, ELG1 DNA repair 26µM*, NPC1 prom act -1% and SMN2 splice enh -12%.
`Cc1ccc(C(=O)c2c(C)oc3c2C(=O)C(=O)c2ccccc2-3)cc1` gave FLuc modulator -15%, Rab9 promoter act 3%, ELG1 genotoxic -5%, ELG1 DNA repair inconclusive, NPC1 prom act -14% and SMN2 splice enh -109%.
COc1ccc(CCNC(=O)c2cc(-c3ccccc3)c(N3CCOCC3)s2)c(OC)c1OC was read as FLuc modulator inconclusive, Rab9 promoter act 3%, ELG1 genotoxic -6%, ELG1 DNA repair inconclusive and NPC1 prom act -1%.
COc1ccccc1CNC(=O)CSc1ccccc1 was read as FLuc modulator inconclusive, Rab9 promoter act 3.2µM*, ELG1 genotoxic inconclusive, ELG1 DNA repair inconclusive, NPC1 prom act inconclusive and SMN2 splice enh inconclusive.
`CCOC(=O)c1c(NC(=O)N/N=C/c2ccc(O)c(OC)c2)sc(C(C)=O)c1C` gave FLuc modulator inconclusive, Rab9 promoter act -40%, ELG1 genotoxic -6%, ELG1 DNA repair 4.6µM* and NPC1 prom act -26%.
Screening CC(C)c1cc(NCC2CCCO2)n2c(nc3ccccc32)c1C#N (stereo not given) returned FLuc modulator inconclusive, Rab9 promoter act -7%, ELG1 genotoxic -13%, ELG1 DNA repair 16µM*, NPC1 prom act -4% and SMN2 splice enh 17%.
Screening O=C(c1cc(-c2cccs2)on1)N1CCCc2ccccc21 returned FLuc modulator 17µM*, Rab9 promoter act 22%, ELG1 genotoxic inconclusive, ELG1 DNA repair inconclusive, NPC1 prom act 14% and SMN2 splice enh 22%.
For Cc1ccc(CNC(=O)CCNC(=O)N2CCn3c2nc2ccccc23)cc1 the results were FLuc modulator inconclusive, Rab9 promoter act -5%, ELG1 genotoxic -2%, ELG1 DNA repair -12% and NPC1 prom act -4%.
Screening Oc1c(CN2CCN(c3ccccn3)CC2)cc(Cl)c2cccnc12 returned FLuc modulator 0%, Rab9 promoter act -33%, ELG1 genotoxic 7.3µM*, ELG1 DNA repair inconclusive, NPC1 prom act -16% and SMN2 splice enh -67%.
`COc1ccccc1N1CCN(c2ncnc3c2cnn3-c2ccc(C)cc2)CC1` gave FLuc modulator -17%.
`O=C(Nc1ccncc1)c1ccc2ccccc2c1` gave FLuc modulator 17µM*, Rab9 promoter act 3.5µM*, ELG1 genotoxic 15%, ELG1 DNA repair inconclusive and NPC1 prom act inconclusive.
Screening COc1ccccc1NC(=O)C1=C(C)Nc2nc(SCc3ccc(Cl)cc3)nn2C1c1ccccc1Cl (stereo not given) returned FLuc modulator 6% and SMN2 splice enh 9%.
CCc1ccc(/C=C2\Oc3ccc(C(=O)OC)cc3C2=O)cc1 was read as FLuc modulator inconclusive, Rab9 promoter act inconclusive, ELG1 genotoxic 12%, ELG1 DNA repair inconclusive, NPC1 prom act 29% and SMN2 splice enh inconclusive.
Screening Cc1ccc(NC(=O)Nc2ccc3c(c2)OCO3)nc1 returned FLuc modulator 6.7µM*, Rab9 promoter act 2.5µM*, ELG1 genotoxic inconclusive, ELG1 DNA repair inconclusive, NPC1 prom act 3.2µM* and SMN2 splice enh 13µM*.

Source: PubChem BioAssay
